FMDV Renilla – antivirals against foot and mouth disease virus replicon | FMDV replicon cells, Renilla luciferase signal | Potency, µM (doses to about 57.5 µM), inactives show top-dose activity change, negative = inhibition, hits mostly inhibitors | actives 0.32% (n = 120,000) | AID 1745857; also: nearly all actives have a fitted effect of over 55% in size
FMDV FLuc – antivirals against foot and mouth disease virus; FMDV antiviral cell assay, firefly luciferase signal; Potency, µM (titrated, usually from 57.5 µM), without a hit: at the highest dose activity change, negative = inhibition, hits mostly inhibitors; actives 0.23% (n = 120,000); also: nearly all actives have a fitted effect of over 60% in size
Active calls of the source: *; u = inconclusive; [ ] = dose if it differs, or a comment. In the library only some 0.45% were active in any assay of this set; here they are far more common. Calls follow the shape of the full dose curve. % is scaled to controls: 0 for no effect and ±100 for the full control effect; potency is read from the fitted curve at half-maximal effect.

SMILES	FMDV Renilla	FMDV FLuc
COc1ccc(/C=C/C(=O)c2ccc(OC(F)F)c(OC)c2)c(OC)c1	41%	0%
Clc1ccc(-c2ccc(CNCC3CCNCC3)o2)c(Cl)c1	28µM*	u
CCCCS(=O)(=O)c1oc(-c2cccs2)nc1S(=O)(=O)c1ccc(F)cc1	-5%	28µM*
COc1ccc(NC(=O)CSc2nc3nc(C)cc(C)n3n2)cc1	-17%	9%
Cc1nc2cc(NC(=O)c3ccc(CNC(N)=O)cc3)ccc2o1	-3%	90%
CCc1ccc(-c2nc(C)c(C(C)=O)s2)cc1	14%	129%
CCCn1c(=O)c2sc(N3CCCC3)nc2n(CC(=O)NC2CCCCC2)c1=O	-4%	-2%
CCn1c2c(c(=O)n3ncc(C(=O)N4CCN(c5ccc(C(C)=O)cc5)CC4)c13)CN(Cc1ccc(OC)cc1)CC2	22µM*	u
COc1ccc(C(=O)Nc2ccc(Cl)cc2C(=O)N2CCCCCC2)cc1	192%	-8%
CCCCCCOc1ccc(C(=O)OCC(=O)c2ccc(Cl)cc2)cc1	0%	9%
COc1ccc(C(=O)Nc2nc3c(s2)CCCC3)cc1Cl	u	47%
CCc1c(C)sc(NC(=O)c2ccc(F)cc2)c1C#N	15%	172%
CC(=O)c1cccc(NS(=O)(=O)c2ccc(-c3cnc(C4CC4)o3)cc2)c1	-21%	8.9µM*
Nc1nccnc1C(=O)NCc1ccc(Oc2cccc(F)c2)nc1	8.9µM*	u
COC(=O)C(C#N)c1nc2ccccc2nc1NC1CC1 (configuration not stated)	54%	70%
Cc1ccc(NC(=O)Cn2c(=O)oc3cc(S(=O)(=O)N4CCCCC4)ccc32)c(C)c1	8.9µM*	u
COc1ccc(Nc2nc3ccccc3nc2NS(=O)(=O)c2cccc(Cl)c2)cc1	54%	4%
Cc1ccc2c3cc(-c4ccccc4)cn3ccn12	1%	126%
COC(=O)CNC(=O)Cn1ccc2ccc(OCc3ccccc3)cc21	16%	76%
Cc1nc2cc(-c3cccc(F)c3)nn2c(C)c1CCC(=O)Nc1ccc(CN2CCCC2)cc1	-17%	u
CCS(=O)(=O)Nc1ccc(N2CCCC(CN3CCCC3)C2)c(C(=O)O)c1 (configuration not stated)	0%	0%
CCCCN(Cc1ccccc1)c1ccc(NS(=O)(=O)c2cc(C)cc(C)c2)cc1C(=O)O	99%	11%
COc1ccc(-c2cnn3c(C)cc(C)nc23)cc1S(=O)(=O)NCc1ccccc1C(F)(F)F	-27%	18%
CCC1CCCCN1S(=O)(=O)c1ccc(NC(=O)c2snnc2C)cc1 (configuration not stated)	u	18µM*
Nc1ccc(OCC2CC2)c(F)c1	12%	121%
SMILES	FMDV Renilla	FMDV FLuc
O/N=C/c1ccc(OCc2ccc(Cl)cc2Cl)cc1	2%	3%
CNC(=O)c1ccccc1OCc1coc(-c2ccc(OC)cc2)n1	u	-11%
O=[N+]([O-])c1ccc(N/N=C/c2c[nH]c3ccccc23)c(S(=O)(=O)Nc2ccccc2Cl)c1	68%	-18%
Clc1cccc(Nc2nc3nonc3nc2N2CCCCC2)c1	6.3µM*	u
COc1ccc(-c2nc(C)c(-c3ccccc3)s2)cc1	25%	267%
COc1ccc2c(c1)cc(C(=O)Nc1ccc(F)cc1F)n2C	13%	0%
O=C1CCCc2c(O)cccc21	-7%	22%[11.5 µM]
CCn1nc(C(=O)N(C)Cc2ccccc2N2CCCC2)c2ccccc2c1=O	6%	-21%
Cc1nn(Cc2ccc(F)cc2)c(C)c1NC(=O)c1cc(-c2cccs2)on1	u	35µM*
CCOC(=O)C1CCCN(S(=O)(=O)c2ccc3c(c2)CCCN3C(C)=O)C1 (configuration not stated)	151%	-32%
COc1ccc(C(=O)/C(=C/c2ccccn2)c2nc3ccccc3o2)cc1	28µM*	-102%
Cc1ccc(S(=O)(=O)N2CCN(C(=O)c3cc4cc(C)ccc4nc3C)CC2)cc1	3%	14%
COc1ccc2c(=O)c(Oc3ccccc3OC)c(C)oc2c1	3%	34%
Cc1cccc(-c2nnc(SCCC(=O)O)o2)c1	-9%	1µM*
Cc1c(Cl)cccc1NC(=O)CCN=C1NS(=O)(=O)c2ccccc21	92%	-13%
O=C(C=C(Sc1ccccc1)Sc1ccccc1)C(F)(F)F	-1%	0%
CCn1nc(C(=O)Nc2ccc(C)c(S(=O)(=O)N3CCOCC3)c2)c2ccccc2c1=O	120%	0%
O=C(Nc1ccc(OC2CCCC2)cc1)c1ccncc1	5µM*	-25%
Cc1cc2c(cc1C)N(Cc1ccc(Cl)cc1)C1=NCCCN12	u	20µM*
CCc1c(C)sc(NC(=O)c2ccccc2C)c1C#N	18%	101%
CCc1ccc(-c2nc(C(=O)N3CCN(C(C#N)c4ccc(F)cc4)CC3)cs2)cc1 (configuration not stated)	-1%	32%
CSc1ccccc1C(=O)Nc1ccc2c(c1)OCCCO2	10%	156%
O=C(Nc1cccc(Cl)c1)c1nnc(C(=O)N2CCC(C(=O)NCCN3CCCC3)CC2)s1	-4%	-2%
Cc1c(C)c2ccc(OCC(=O)NCCc3ccc(S(N)(=O)=O)cc3)cc2oc1=O	0%	3%

Assay outcomes deposited in PubChem by National Center for Advancing Translational Sciences (NCATS).
